Records with an inconclusive call do not appear. Active and inactive are the calls of the source. The call rests on the fitted dose curve; in most records, active means well fitted curve in the direction sought with a large enough effect; inconclusive means small, poorly fitted or top-dose-only effect, or another doubt; inactive means no such curve, though single readings can be large; an effect the other way counts as inactive or inconclusive.
target: Rap guanine nucleotide exchange factor 3 (Homo sapiens) (UniProt O95398); test: Confirmatory qHTS for antagonist of cAMP-regulated guanine nucleotide exchange factor 3 (EPAC1) (AID 1645880); settings: EPAC1 Rap1B-BODIPY-GDP exchange, fluorescence; activity, negative = inhibition: at 115 µM (top of the series); further: nearly all actives have a fitted effect of over 55% in size;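 on activity, negative = inhibition: plate controls were DMSO only for no effect and full effect of the ATA control for full effect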
In short: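 Nucleotide exchange uses 100 nM EPAC1, 250 nM RAP1B-BODIPY-GDP and 50 uM GDP, with compounds in a concentration-titration series. After 5 min at room temperature, fluorescence (480 nm ex/540 nm em) is read every 5 min for 30 min. Data are normalized to control ATA and DMSO.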
Potency means the concentration at half of the fitted maximal effect.

Chain of Rap guanine nucleotide exchange factor 3 (Homo sapiens) (O95398 whole entry, looked up): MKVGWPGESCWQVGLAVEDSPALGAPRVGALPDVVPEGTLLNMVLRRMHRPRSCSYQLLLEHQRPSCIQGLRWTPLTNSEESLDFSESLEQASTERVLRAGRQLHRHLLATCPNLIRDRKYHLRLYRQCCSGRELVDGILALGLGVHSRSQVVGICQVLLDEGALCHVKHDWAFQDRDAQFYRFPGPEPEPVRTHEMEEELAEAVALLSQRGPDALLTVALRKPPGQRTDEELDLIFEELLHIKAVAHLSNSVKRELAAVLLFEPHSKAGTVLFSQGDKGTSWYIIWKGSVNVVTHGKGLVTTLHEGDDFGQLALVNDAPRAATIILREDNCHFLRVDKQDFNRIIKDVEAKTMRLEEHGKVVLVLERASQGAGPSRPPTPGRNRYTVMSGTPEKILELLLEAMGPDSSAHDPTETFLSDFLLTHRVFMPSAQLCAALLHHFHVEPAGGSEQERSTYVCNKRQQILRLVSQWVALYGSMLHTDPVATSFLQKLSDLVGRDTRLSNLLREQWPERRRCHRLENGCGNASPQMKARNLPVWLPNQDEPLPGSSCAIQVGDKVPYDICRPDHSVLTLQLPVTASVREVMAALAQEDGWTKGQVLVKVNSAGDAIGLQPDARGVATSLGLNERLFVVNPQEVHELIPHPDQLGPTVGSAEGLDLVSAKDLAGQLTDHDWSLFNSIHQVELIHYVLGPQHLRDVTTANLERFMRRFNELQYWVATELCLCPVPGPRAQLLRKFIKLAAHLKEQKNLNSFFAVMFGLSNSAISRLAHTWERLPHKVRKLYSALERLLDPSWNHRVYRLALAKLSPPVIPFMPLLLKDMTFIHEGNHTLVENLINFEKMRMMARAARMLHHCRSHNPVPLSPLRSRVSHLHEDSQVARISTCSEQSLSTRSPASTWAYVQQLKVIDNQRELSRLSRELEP

SMILES	Potency	activity, negative = inhibition
CCCC[C@@H]1C=C(C(=O)O)[C@H](c2ccc(Cl)c(Cl)c2)N1S(=O)(=O)c1ccc(C)cc1	84.9 µM (active)	
COCCN(CCOC)Cc1cc(=O)oc2cc(C)cc(C)c12		-24.6% (inactive)
O=C(O)CCCN1C(=O)/C(=C/c2cn(-c3ccccc3)nc2-c2cccs2)SC1=S		4.74% (inactive)
c1ccc(CNc2c(-c3cccc(SC4CCCCC4)c3)nc3ccccn23)cc1		-18.5% (inactive)
COC(=O)c1ccc2nc(-c3ccc(OC)c(OC)c3)c(CC3CCCCC3)n2c1		-30.8% (inactive)
Cc1cc(C)c2c(c1)OC(=O)CC2c1ccccc1C (stereo not given)		-27.1% (inactive)
O=C(O)c1cnn(-c2nc(-c3ccc(Cl)c(Cl)c3)cs2)c1C(F)(F)F	75.7 µM (active)	
CCCCn1nnnc1C(c1cc2ccccc2o1)N1CCCC1 (stereo not given)		-20.2% (inactive)
COCCN(CCOC)Cc1cc(=O)oc2cc(OC)c(Cl)cc12		-16.8% (inactive)
CC1CCCN(C2(O)C(=O)Nc3c(C(F)(F)F)cccc32)C1 (stereo not given)		-27.5% (inactive)
Cc1ccc(C2(c3noc(CN(C)CC4CCCCO4)n3)CCCC2)cc1 (stereo not given)		-23.8% (inactive)
COC(=O)c1ccc2nc(-c3ccc(F)cc3)c(CC3CCCCC3)n2c1		-20% (inactive)
COc1ccc2cc(S(=O)(=O)N3CCCC3)ccc2c1		-17.6% (inactive)
Cc1ccc2cccc(Oc3nnnn3-c3ccccc3)c2n1		-20.9% (inactive)
CC1CN(c2nc3ccccc3cc2-c2ccccc2)CC(C)O1 (stereo not given)		-18.6% (inactive)
C=C(C)Cn1c(C)cc(C)c(S(=O)(=O)c2ccccc2C)c1=O		-23.8% (inactive)
CC(C)CN(C(=O)c1ccco1)c1nc2ccccc2s1		-26.1% (inactive)
CCOC(=O)C1Oc2ccccc2C(c2ccc(F)cc2)=C1C(=O)OC (stereo not given)		-5.23% (inactive)
COC(=O)c1cccc(F)c1C(=O)c1cccc2ccccc12		-24.3% (inactive)
CC(OC(=O)c1ccccc1Oc1ccccc1)C(=O)NC1CC1 (stereo not given)		-18.7% (inactive)

SMILES	Potency	activity, negative = inhibition
COc1ccc(C2CC(=O)Oc3cc(C)cc(C)c32)cc1 (stereo not given)		-23.7% (inactive)
CCn1c(=O)c(C(=O)NNS(=O)(=O)c2ccc(C)cc2)c(O)c2ccccc21	75.7 µM (active)	
Cc1ccc(C2(c3noc(CN(C)Cc4ccccn4)n3)CCCC2)cc1		-21.1% (inactive)
O=C(O)c1ccc(NC(=O)C(c2ccccc2)c2ccccc2)cc1		-24.3% (inactive)
COC(=O)[C@@H]1CC[C@@](C)(c2ccc(OC)cc2)C1(C)C		-17.3% (inactive)
CC1CN(c2nc(-c3ccccc3)nc3ccccc23)CC(C)O1 (stereo not given)		-14.3% (inactive)
COc1ccc(-n2cc(-c3ccccc3)c3c(N4CCOCC4)ncnc32)cc1		-19.6% (inactive)
COc1ccc(/C=C/C(=O)c2ccc(Cl)cc2)c(OC)c1		-29.3% (inactive)
COc1ccc(S(=O)(=O)Nc2ncccc2C)c2ccccc12		-34% (inactive)
COc1cc(N)ccc1-c1cc2ccccc2oc1=O		-14.4% (inactive)
COc1ccc(S(=O)(=O)N2CCCC2)c2ccccc12		-24% (inactive)
CCCCc1c(C)nc2ccccc2c1SCCC#N		-23% (inactive)
COc1cc(NC(C)=O)ccc1-c1cc2ccccc2oc1=O		-6.48% (inactive)
CCCCC1=C(C(=O)OCC)C(C(=O)OCC)Oc2ccccc21 (stereo not given)		-26.4% (inactive)
CCC(=O)OC1CC(C)N(C(=O)c2ccccc2)c2ccc(C)cc21 (stereo not given)		-19.1% (inactive)
Cc1ccc(C2N(c3ccc(Cl)cc3)C(=O)N3CCCN23)cc1 (stereo not given)		-17.3% (inactive)
COc1ccc2c(c1)CCc1c(C(=O)N3CCCc4ccccc43)noc1-2		-20.6% (inactive)
CCOc1cc(C)c(S(=O)(=O)N2CCCCC2)cc1C		-24.9% (inactive)
Cc1cccc2c1NC(=O)C2(O)N1CCCC(C)C1 (stereo not given)		-20.5% (inactive)
COc1ccc(-c2ccc(CCC(=O)O)n2-c2ccc(Cl)cc2C)cc1		-17% (inactive)

target: Rap guanine nucleotide exchange factor 3 (Homo sapiens) (UniProt O95398); test: Confirmatory qHTS for agonist of cAMP-regulated guanine nucleotide exchange factor 3 (EPAC1) (AID 1645881); settings: EPAC1 Rap1B BODIPY-GDP exchange fluorescence; series mostly up to 154 µM; activation: at the top concentration; further: nearly all actives have a fitted effect of over 75% in size;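 on activation: EPAC1 catalysed release of BODIPY-GDP from Rap1B seen as fluorescence loss; 100% = effect of cAMP agonist control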

SMILES	activation	Potency
CCCC[C@@H]1C=C(C(=O)O)[C@H](c2ccc(Cl)c(Cl)c2)N1S(=O)(=O)c1ccc(C)cc1	-24.6% (inactive)	
COCCN(CCOC)Cc1cc(=O)oc2cc(C)cc(C)c12	2.89% (inactive)	
O=C(O)CCCN1C(=O)/C(=C/c2cn(-c3ccccc3)nc2-c2cccs2)SC1=S		112 µM (active)
c1ccc(CNc2c(-c3cccc(SC4CCCCC4)c3)nc3ccccn23)cc1	9.12% (inactive)	
COC(=O)c1ccc2nc(-c3ccc(OC)c(OC)c3)c(CC3CCCCC3)n2c1	1.13% (inactive)	
Cc1cc(C)c2c(c1)OC(=O)CC2c1ccccc1C (stereo not given)	15.9% (inactive)	
O=C(O)c1cnn(-c2nc(-c3ccc(Cl)c(Cl)c3)cs2)c1C(F)(F)F	-16.3% (inactive)	
CCCCn1nnnc1C(c1cc2ccccc2o1)N1CCCC1 (stereo not given)	9.34% (inactive)	
COCCN(CCOC)Cc1cc(=O)oc2cc(OC)c(Cl)cc12	0.865% (inactive)	
CC1CCCN(C2(O)C(=O)Nc3c(C(F)(F)F)cccc32)C1 (stereo not given)	7.31% (inactive)	
Cc1ccc(C2(c3noc(CN(C)CC4CCCCO4)n3)CCCC2)cc1 (stereo not given)	-2.66% (inactive)	
COC(=O)c1ccc2nc(-c3ccc(F)cc3)c(CC3CCCCC3)n2c1	5.88% (inactive)	
COc1ccc2cc(S(=O)(=O)N3CCCC3)ccc2c1	9.78% (inactive)	
Cc1ccc2cccc(Oc3nnnn3-c3ccccc3)c2n1	18.6% (inactive)	
CC1CN(c2nc3ccccc3cc2-c2ccccc2)CC(C)O1 (stereo not given)	0.485% (inactive)	
C=C(C)Cn1c(C)cc(C)c(S(=O)(=O)c2ccccc2C)c1=O	11.4% (inactive)	
CC(C)CN(C(=O)c1ccco1)c1nc2ccccc2s1	22.9% (inactive)	
CCOC(=O)C1Oc2ccccc2C(c2ccc(F)cc2)=C1C(=O)OC (stereo not given)	17.5% (inactive)	
COC(=O)c1cccc(F)c1C(=O)c1cccc2ccccc12	11.6% (inactive)	
CC(OC(=O)c1ccccc1Oc1ccccc1)C(=O)NC1CC1 (stereo not given)	7.64% (inactive)	

SMILES	activation	Potency
COc1ccc(C2CC(=O)Oc3cc(C)cc(C)c32)cc1 (stereo not given)	27.1% (inactive)	
CCn1c(=O)c(C(=O)NNS(=O)(=O)c2ccc(C)cc2)c(O)c2ccccc21	10.5% (inactive)	
Cc1ccc(C2(c3noc(CN(C)Cc4ccccn4)n3)CCCC2)cc1	3.03% (inactive)	
O=C(O)c1ccc(NC(=O)C(c2ccccc2)c2ccccc2)cc1	11.3% (inactive)	
COC(=O)[C@@H]1CC[C@@](C)(c2ccc(OC)cc2)C1(C)C	7.72% (inactive)	
CC1CN(c2nc(-c3ccccc3)nc3ccccc23)CC(C)O1 (stereo not given)	14% (inactive)	
COc1ccc(-n2cc(-c3ccccc3)c3c(N4CCOCC4)ncnc32)cc1	23.4% (inactive)	
COc1ccc(/C=C/C(=O)c2ccc(Cl)cc2)c(OC)c1	19.9% (inactive)	
COc1ccc(S(=O)(=O)Nc2ncccc2C)c2ccccc12	15.3% (inactive)	
COc1cc(N)ccc1-c1cc2ccccc2oc1=O	1.56% (inactive)	
COc1ccc(S(=O)(=O)N2CCCC2)c2ccccc12	10.2% (inactive)	
CCCCc1c(C)nc2ccccc2c1SCCC#N	20.4% (inactive)	
COc1cc(NC(C)=O)ccc1-c1cc2ccccc2oc1=O	3.48% (inactive)	
CCCCC1=C(C(=O)OCC)C(C(=O)OCC)Oc2ccccc21 (stereo not given)	-5.14% (inactive)	
CCC(=O)OC1CC(C)N(C(=O)c2ccccc2)c2ccc(C)cc21 (stereo not given)	5.04% (inactive)	
Cc1ccc(C2N(c3ccc(Cl)cc3)C(=O)N3CCCN23)cc1 (stereo not given)	15.5% (inactive)	
COc1ccc2c(c1)CCc1c(C(=O)N3CCCc4ccccc43)noc1-2	12.5% (inactive)	
CCOc1cc(C)c(S(=O)(=O)N2CCCCC2)cc1C	22.8% (inactive)	
Cc1cccc2c1NC(=O)C2(O)N1CCCC(C)C1 (stereo not given)	-0.644% (inactive)	
COc1ccc(-c2ccc(CCC(=O)O)n2-c2ccc(Cl)cc2C)cc1	5.8% (inactive)	

Source: PubChem BioAssay (NCATS)
